Reference: the supplement of paper PMC6555819

What was measured:
Assay in all cases: PBM binding z-score (relative to random genomic background probes); higher = stronger binding; sequences stand for … in GC…GCGATTGACAGCGTAGAATGAAGG
[1] = tested on: RARb homodimer (NR concentration 270 nM)
How it was run: (§1)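 Each nuclear receptor dimer, without ligand, was incubated for 1 h on custom Agilent 4×180K protein-binding microarrays. Binding was detected with antibodies against each partner (one per run), and scanned fluorescence was regression-normalized. The binding z-scores are referenced to random human genomic background probes.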

[2] = tested on: RARg:RXRa (NR concentration 270 nM, RXRa partner concentration 90 nM)
How it was run: as §1

[3] = tested on: RARg homodimer (NR concentration 270 nM)
How it was run: as §1

[4] = tested on: RXRa DBDmut IVT, anti-RXR (DBD mutation: RXRa K156A/R161A, NR concentration 90 nM)
How it was run: as §1

[5] = tested on: RXRa homodimer (NR concentration 180 nM)
How it was run: as §1

[6] = tested on: THRa:RXRa (NR concentration 90 nM, RXRa partner concentration 90 nM)
How it was run: as §1

[7] = tested on: THRa homodimer (NR concentration 90 nM)
How it was run: as §1

[8] = tested on: VDR:RXRa (NR concentration 270 nM, RXRa partner concentration 90 nM)
How it was run: as §1

[9] = tested on: VDR homodimer (NR concentration 270 nM)
How it was run: as §1

Sequence | PBM binding z-score [1] | PBM binding z-score [2] | PBM binding z-score [3] | PBM binding z-score [4] | PBM binding z-score [5] | PBM binding z-score [6] | PBM binding z-score [7] | PBM binding z-score [8] | PBM binding z-score [9]
CGAACTAGGTCAGAACAGGACAGTGCAGGATGAT | 2.14 | 2.44 | 3.46 | 0.591 | 1.26 | 3.38 | 0.224 | 0.787 | 0.113
GATACAGGGTCCAGGCCAGAGTACGCGTATTGAT | 0.265 | 0.144 | 0.255 | -0.135 | 0.291 | -0.105 | -0.0572 | -0.0532 | 0.607
GGAACGAGGGCAAACTTGATAGCATCTGTCGACG | 1.03 | 1.52 | 1.62 | 3.1 | 1.17 | 1.09 | -0.309 | 1.42 | 1.61
GCATATAGGTAATACATGGTGAAAGTCCGATTGT | -0.181 | 0.00391 | 0.437 | 0.319 | 0.441 | 0.327 | -0.218 | -0.0137 | 0.32
ATATGTAGGTTACATCCGTGTCATTCAGGCTATG | 1.2 | 1.59 | 1.21 | 1.02 | 1.08 | 1.4 | 0.344 | 1.4 | 0.511
ATATGTAGGTTGCATCCGGGTCATTCAGGCTATG | 2.16 | 2.04 | 1.12 | 0.735 | 2.28 | 3.03 | 1.96 | 3.47 | 2.66
TCATGTAGATCAATAGAGGTTAAGAAAGTGCGCT | 1.44 | 0.871 | 0.576 | 1.27 | 1.28 | 2.31 | -0.192 | 1.93 | 0.637
CTACCAAGTTGAACAAGGTCGTTGATTACTATTC | 1.75 | 0.927 | 0.929 | 2.12 | 1.15 | 2.77 | 1.57 | 5.18 | 3.58
TGAATGAGGTTATAATATCAGGGAACGTTGCAAA | 0.41 | 1.56 | 1.12 | 0.98 | 2.04 | 1.92 | 0.355 | 1.35 | 0.545
TCATCTAGGTAATACAGGTGAAAGTCGGCATCTA | 0.692 | 0.578 | 0.298 | 1.24 | 0.959 | 1.07 | 0.275 | 0.916 | 0.373
AGCTCTAGGTAAAGTTCAGTGAAAGATCGATAGA | 2.32 | 1.94 | 2.58 | 1.43 | 0.97 | 0.941 | -0.0509 | 1.08 | 1.6
CTACCAAGGTGAACAAGGTCGTTGCTTACTATTC | 2.09 | 1.83 | 1.34 | 1.73 | 2.12 | 3.15 | 2.03 | 6.16 | 2.89
CCTAGTTGGTCAGGAGGTCTCACACCGGATATGA | 1.11 | 0.617 | 0.718 | -0.451 | 0.298 | 0.191 | 0.505 | 0.189 | 0.261
TCAAGTTGGTCAAAGGTCACACACTCGAAATGCG | 5.19 | 7.2 | 6.47 | 2.15 | 8.37 | 4.16 | 1.86 | 5.58 | 2.4
TCGCGTAGGTTACCAATGGGGCATTCAGCTTTCT | 0.809 | 1.42 | 0.306 | 0.302 | 0.572 | 0.107 | -0.509 | 0.236 | -0.338
AGTCAAAGTTCACTAGGTAACGAAAGATTCAGCT | 3.45 | 4.86 | 5.55 | 3.95 | 3.92 | 1.85 | 0.1 | 3.25 | 3.69
CCTTACGGGTCACTCCAGGTTATGGCATCGGAGT | 3.07 | 4.46 | 4.54 | 1.4 | 4.22 | 5.16 | 0.627 | 4.08 | 1.62
CAAACTAGGACAAGAGGTCAAAGTCCGCTTCCCG | 4.38 | 5.63 | 4.63 | 2.33 | 6.3 | 3.92 | 1.89 | 5 | 4.42
CGAACTAGGTCATCCGGGACAGTGAATACATTGA | 2.87 | 3.87 | 4.59 | 2.41 | 2.75 | 3.58 | 1.84 | 4.04 | 1.96
GATACAGGGTCAGCTAGAGGCCAGAGGATGGAAA | 3.55 | 6.91 | 4.81 | 1.22 | 4.69 | 2.93 | 0.198 | 3.12 | 0.847
CGTCCAAGGTCCAGGTCAGTGAAAGAGACTCGAA | 2.38 | 1.4 | 1.92 | 0.467 | 0.732 | 2.22 | 1.67 | 0.373 | 0.482
TCTGCTAGGTCAGTTGGTCAACTAACGAGCTGCC | 2.71 | 2.82 | 3.64 | 0.186 | 1.03 | 1.43 | -0.321 | 0.33 | -0.774
CAAACTAGGACACAGAGGTCAAAGTCCGTGCGTA | 4.68 | 5.54 | 5.17 | 2.31 | 6.42 | 4.36 | 2.5 | 5.69 | 5.25
ATCGAAAGATCGAAGGTGAGTATACCCACCCGAA | -0.186 | 0.34 | 0.489 | -0.722 | 0.765 | 0.17 | -0.601 | 0.0219 | -0.259
TATGCTAGGTCAGTTGGTCAGCTAACGAGCTGCC | 2.5 | 2.62 | 3.34 | -0.0461 | 1.06 | 1.3 | 0.034 | 0.137 | -0.256
CCTAGGAGGACAGAAGGTCAGAGCTGTCCGCTTT | 3.34 | 3.28 | 2.78 | 0.179 | 1.84 | 2.25 | -0.21 | 1.09 | -0.00238

Sequence | PBM binding z-score [1] | PBM binding z-score [2] | PBM binding z-score [3] | PBM binding z-score [4] | PBM binding z-score [5] | PBM binding z-score [6] | PBM binding z-score [7] | PBM binding z-score [8] | PBM binding z-score [9]
TAGCCTAGGTCAGATCCGGCCAGTATACGCTATA | 2.26 | 2.41 | 3.5 | -0.288 | 1.41 | 3.4 | 0.0339 | 0.403 | -0.271
TTACCAAGGTGAGCTGAGGTCTTTGATCCAACTC | 0.568 | 0.335 | 0.384 | -0.584 | 0.322 | 4.17 | 0.8 | 0.497 | -0.646
CATACAGGATCAGCTAGGCCAGAGTAGGGACGGC | -0.0161 | -0.112 | 0.213 | -0.652 | -0.0715 | -0.122 | 0.03 | -0.514 | 0.0286
ATATGTAGGTTAAGGGTCCTTCAGGTTGGTTCGC | 1.37 | 1.03 | 1.09 | 0.575 | 1.59 | 1.15 | 0.749 | 1.67 | 1.01
TAGCCCAGGTCATTGGGCCAGTATAGTACGCATC | 2.76 | 3.9 | 4.11 | 2.29 | 3.37 | 3.36 | 1.65 | 3.03 | 2.16
CGAACTAGGTCAGAATAGGACAGTGAAGGATGAT | 2.16 | 2.58 | 3.36 | 0.702 | 1.3 | 2.77 | 0.0202 | 0.491 | -0.245
CGTCATAGTTCAACTAAGGTAACGTAAAGCACGC | 2.62 | 3.44 | 3.83 | 2.38 | 2.7 | 5.14 | 1.9 | 2.59 | 1.51
CGTCCAGGGTCAATGCTAGGTCAGTGAAAGCATT | 4.65 | 7.39 | 5.63 | 2.78 | 5.37 | 4.35 | 1.79 | 4.9 | 2.33
GAAACGAGGGCAAAGTTGATAGCATCTGTCGACG | 1.33 | 2.11 | 1.58 | 2.66 | 2.3 | 1.57 | -0.284 | 1.69 | 1.13
ATATGTAGGTTAGCTGGGGTCTTTCAGACTAGGC | 0.902 | 0.713 | 0.709 | 0.448 | 0.914 | 3.67 | 0.871 | 1.28 | 0.329
GCTCTTAGTTGAAAGGGCAACCGAATGATTCTCG | 1.96 | 1.34 | 1.31 | 0.899 | 1.18 | 0.622 | -0.289 | 0.445 | 0.164
TCATATAGGTAAAGGTGAAATTCGAACGATATGA | 1.3 | 1.56 | 1.28 | 0.746 | 2.19 | 1.37 | -0.553 | 1.03 | -0.144
TCGAGTAGGTGAGGGGCATTCAGAATGGCGTCGA | 0.716 | -0.0952 | -0.106 | 0.0823 | 0.442 | 0.268 | -0.559 | -0.0355 | -0.687
TCTATTAGTTGAATGGCAACCGACGAGTCCGTTT | 0.038 | 0.299 | 0.139 | 1.73 | 0.383 | -0.116 | 0.299 | 0.746 | 1.28
GCAACTGGGGCATCAGCAGGTTACCATAACTTAA | 0.793 | 0.74 | 0.473 | 0.26 | 0.318 | 1.04 | 0.19 | -0.109 | -0.0433
AATACAGGGTCACCGTAGGCCAGAGTACGCACAG | 3.94 | 6.08 | 5.9 | 2.62 | 7.11 | 4.55 | 1.77 | 5.2 | 2.81
AGAATGCGGTTATACGTAGATCAGGGAAGAAAGT | -0.25 | 0.0152 | -0.0583 | -0.501 | 0.067 | -0.31 | -0.634 | -0.334 | -0.661
AGAACGAGGGCACGCTGAGTTGATTGCAGAGTAG | 1.13 | 1.93 | 2.38 | 1.87 | 1.27 | 1.86 | -0.121 | 2.04 | 2.17
AATACAGGGTCATCGTAGGCCAGAGCACGCACAG | 3.55 | 5.92 | 5.24 | 3.61 | 6.36 | 4.52 | 1.4 | 5.2 | 3.18
CGTCCAAGGTCAGCACGTCAGTGAAAGCGACGTG | 4 | 5.13 | 5.75 | 2.51 | 3.83 | 3.43 | 1.9 | 2.46 | 0.904
CCGAGTAGGTTAAGGGGCATTCAGGCAACGGTGA | 1.56 | 1.08 | 0.926 | 0.277 | 1.43 | 1.32 | 0.369 | 0.877 | 0.685
CCTACTGGGCCAAGGTCATTTATCAGTCAAAGCA | 3.46 | 3.47 | 2.79 | 1.61 | 3.07 | 3.27 | 2.44 | 3.13 | 3.42
GCTGCTAGGTCAACTGATGGGCAGCTAAAGCTCG | 3 | 4.73 | 5.5 | 1.45 | 2.89 | 2.68 | 0.684 | 1.09 | -0.378
GCAGACCGGTGAAACGCAGGTAACTCAGGGTGGC | -0.498 | -0.367 | -0.32 | -1.11 | -0.345 | 0.683 | -0.854 | -0.857 | -0.771
ATCGAAAGGCCGAAGGTGAGTATACCCACCCGAA | 0.463 | 0.847 | 0.8 | -0.881 | 0.581 | 0.037 | -0.66 | -0.338 | -0.679
AGAATGAGGTTAGACGTAGATCAGGGAAGAAAGT | 0.932 | 0.987 | 0.859 | 0.209 | 1.17 | 1.55 | 0.554 | 0.639 | 0.591
